Lassa entry inh = inhibitors of Lassa virus binding or cell entry. Lassa virus pseudotype entry inhibition, cell reporter. Potency, µM (titrated, usually from 37.9 µM), without a hit: at the top dose activity change, negative = inhibition, usual class: inhibitors. 1.2% of 300,000 active; calls by dose curve; tested in HEK293 cells; further: potency means the concentration at half of the fitted maximal effect; nearly all actives have a fitted effect of over 50% in size
Pf growth 96h = P. falciparum growth inhibition at 96 hours; P. falciparum luciferase reporter growth, 96 h; Potency, µM (doses to about 28.7 µM), for the others: at the highest dose activity change, negative = inhibition, actives largely listed as inhibitors; 6.9% of 320,000 active; AID 504834; further: potency means the concentration at half of the fitted maximal effect
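Erythrocytes infected with luciferase-expressing P. falciparum were dispensed at 2% hematocrit and 0.05% parasitemia (final), then incubated with compounds 96 hours at 37 C in 5% CO2. Luminescence after detection reagent addition reported growth.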
HCV inh = blocks hepatitis C virus. Huh7.5.1 HCVcc-Cre infection, luciferase reporter, 44 h. Potency, µM (titrated, usually from 41.8 µM), inactives show top-dose activity change, negative = inhibition, hits mostly inhibitors. 3.4% of 340,000 active. AID 651820; further: potency means the concentration at half of the fitted maximal effect
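Whole-lifecycle infectious HCVcc-Cre system; cells 1,000/well, compound then virus (~0.5 moi) added 4 h after plating, 44 h culture. Luciferase read 15 sec following 15 min substrate incubation, room temp.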
HCMV antiviral = blocks human cytomegalovirus replication; HFF cells, HCMV-luciferase reporter, 72 h; hits give low values; activity change, negative = inhibition, % at 57.5 µM; 4.5% of 410,000 active; AID 1259415; in the data active means activity change below about -60%; inconclusive means no clear call, values can overlap the other calls; inactive means above about -39%
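Two compound doses tested in HFFs infected with HCMV-luciferase, MOI 1 PFU/cell, 72 h at 37C. Lysate luminescence read with OneGlo; data normalized against buffer-only and 10uM Salinomycin inhibitor controls.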
MARV entry inh = blocks Marburg virus binding to or entry into cells; Marburg virus pseudotyped entry inhibition, cell reporter; Potency, µM (titrated, usually from 37.8 µM), inactives show at the top dose activity change, negative = inhibition, actives largely listed as inhibitors; 1.8% of 300,000 active; AID 540276; calls by dose curve; tested in HEK293 cells; further: potency means the concentration at half of the fitted maximal effect
Pf growth 48h = P. falciparum growth inhibition at 48 hours (one generation) | Potency, µM (series often up to 28.7 µM), without a hit: at the top dose activity change, negative = inhibition, most hits filed as inhibitors | P. falciparum luciferase growth in erythrocytes, 48 h | 5.9% of 310,000 active; further: potency means the concentration at half of the fitted maximal effect
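In quantitative HTS format, infected erythrocytes bearing luciferase-reporter parasites were treated for a single generation at 37 C. Luminescence after adding detection reagent served as the growth measure.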
The depositor's hits bear a star; ? = inconclusive; nt = not tested or not shown; + = active, no number; ! = repeats disagree; [ ] = another dose, or the depositor's remark. Only some compounds are listed: those with a hit (about 14% of all), similar ones and a draw of the others. Unless noted, the call rests on the fitted dose curve; in most records, active means well fitted inhibition curve with a large enough effect; inconclusive means small, poorly fitted or top-dose-only effect, or another doubt; inactive means no such curve, though single readings can be large or run the other way. On the % scale 0 is the no-effect control and ±100 the full control effect.

SMILES | Lassa entry inh | Pf growth 96h | HCV inh | HCMV antiviral | MARV entry inh | Pf growth 48h
Cc1ccc(C)c(N2CCN(S(=O)(=O)c3ccc(-c4cnc(C5CC5)o4)cc3)CC2)c1 | ? | nt | nt | -12 | nt | nt
CC[C@@H]1CC2=C(C(=O)OC(C)(C)O2)[C@H](c2ccc(F)cc2)O1 | nt | nt | nt | 18 | nt | nt
CC(=O)c1ccccc1NC(=O)c1ccc2c(c1)NC(=O)C(C)S2 (stereo not given) | -33% | 9% | 11µM* | -16 | ? | -5%
Cc1ccc([N+](=O)[O-])c(OCC(=O)OCC(=O)c2ccccc2)c1 | 20% | 0.93µM* | -9% | -7 | ? | 11%
CCc1ccc(NCc2cc3ccc(OC)cc3n(CC(=O)Nc3ccc(C(C)C)cc3)c2=O)cc1 | -1%[46.1 µM] | nt | nt | 39 | nt | nt
CCOc1ccc(OCC)c(NS(=O)(=O)c2c(C)[nH]c(=O)[nH]c2=O)c1 | -4%[46.1 µM] | nt | nt | 0 | nt | nt
Cc1cn2c(=O)c(S(=O)(=O)NCc3ccccc3Cl)c(C)nc2s1 | 7%[46.1 µM] | nt | nt | 12 | nt | nt
COc1ccc(NC(=O)N(C)C[C@@H]2Oc3cc(C#CCN(C)C)ccc3S(=O)(=O)N([C@H](C)CO)C[C@H]2C)cc1 | nt | nt | nt | -5 | nt | nt
CCOC(=O)c1oc2ccc(Br)cc2c1NC(=O)CN1CCN(C)CC1 | -9% | 133% | 10µM* | 24 | ? | ?
COc1cc(OC)cc(-c2cc3ncccc3cn2)c1 | nt | 36% | 11µM* | 36 | nt | 35%
CCCN1C(=O)/C(=C\C=C2/Sc3ccccc3N2CC)SC1=S | nt | 49% | nt | nt | nt | 22%
C[C@@H]1CC2=CCCC2[C@]2(O1)C(=O)N(Cc1ccc(F)cc1)c1cccc(Br)c12 (stereo not given in full) | nt | nt | nt | nt | 8%[14.2 µM] | nt
CN1CCN(S(=O)(=O)c2cccc(C(=O)N3CCN(c4ccccc4)CC3)c2)CC1 | nt | nt | -2% | -9 | nt | nt
CN(c1ccccc1)S(=O)(=O)c1cccc(NC(=O)CN2CCc3ccccc3C2)c1 | nt | 10µM* | -5% | -15 | ? | -21%
CCOc1ccc(-c2cc(-c3nc(-c4cc(OC)c(OC)c(OC)c4)no3)[nH]n2)cc1 | -4%[46.1 µM] | nt | nt | -9 | nt | nt
CCOC(=O)C[n+]1c(C)ccc2c1CCC2 | -4% | 8.3µM* | -11% | 18 | 4% | -6%
O=C1C(c2cc(=O)c3ccccc3[nH]2)=C(O)c2ccccc21 | ? | -22% | 8% | 13 | 5.6µM* | -9%
COc1ccc(CN2CCN(S(=O)(=O)c3ccc(C)cc3)CC2)cc1Br | ? | nt | 32µM* | -8 | ? | -8%
CCOC(=O)C1CCN(S(=O)(=O)c2cc3c(cc2C)NC(=O)CO3)CC1 | nt | ? | -3% | -2 | nt | 5%
COc1ccc(OC)c(-c2csc(NC(=O)COC(=O)C3(C)CC3(Cl)Cl)n2)c1 (stereo not given) | nt | -1% | 14µM* | 11 | nt | ?
O=C(c1cnccn1)N(Cc1cccs1)C1(C(=O)NC2CCCCC2)CCCCC1 | ? | 22% | -26% | -22 | 9% | ?
CCOc1cc(N2CCOCC2)c(OCC)cc1NC(=O)CN1C(=O)NC(CC)(c2ccc(F)cc2)C1=O (stereo not given) | 13% | nt | -3% | -10 | 5% | nt
COc1ccccc1NC(=S)NC(NC(=O)C(C)C)C(Cl)(Cl)Cl (stereo not given) | -11% | 12% | 18% | -28 | 1%[46.1 µM] | 7.4µM*
Cc1ccc(CNC(=O)C2CCC(CNS(=O)(=O)c3cccc4cccnc34)CC2)cc1 (stereo not given) | nt | 12µM* | -30% | -6 | nt | ?
COc1cc(OC)cc(-c2c(-c3ccc(F)cc3)c3cc(-c4cnc(OC)nc4)ccc3n2C)c1 | nt | 4.7µM* | ? | -17 | nt | 4.1µM*
SMILES | Lassa entry inh | Pf growth 96h | HCV inh | HCMV antiviral | MARV entry inh | Pf growth 48h
CC(=O)c1ccc(NC(=O)CSc2cn(CC(=O)N3CCCCC3)c3ccccc23)cc1 | 3%[46.1 µM] | nt | nt | 13 | nt | nt
O=C(NC1CC(=O)N(c2ccc(F)cc2)C1)C1CC1 (stereo not given) | -2%[46.1 µM] | nt | nt | 27 | nt | nt
COc1ccc2c(c1)-c1nc(/N=C/c3ccc(O)cc3)sc1CC2 | ? | 4.1µM* | ? | ? | 3% | 21%
CCC(=O)[C@@]1(C)[C@H](C)C[C@H]2[C@@H]3CCC4=CC(=O)C=C[C@]4(C)[C@H]3[C@@H](O)C[C@@]21C | nt | 5% | 11% | 6 | nt | 2.3µM*
O=S(=O)(c1ccccc1)N1CCN(c2cc(-c3ccccc3)nc3ncnn23)CC1 | 15µM* | ? | ? | -91* | ? | ?
Cc1cccc(C(=O)NNC(=O)c2ccc(S(=O)(=O)N3CCOCC3)cc2)c1 | ? | ? | 18% | -75* | ? | 5%
O=C(Nc1nc2ccc(Cl)cc2s1)C1CCCO1 (stereo not given) | ? | 30% | -24% | 34 | ? | nt
